Source: PubChem BioAssay AID1619 (SRMLSC, 2009)
Screen size: about 220,000 compounds; about 830 (0.38%) were called active.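 How the source made its calls: active means compound inhibiting the enzyme by more than half at any dose during confirmatory dose-response retesting; inconclusive means strong single-dose inhibitors picked by rank but not retested; inactive means the rest.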 The list is a sample of the results. Results with a measured potency or affinity are listed apart. Non-standard residues stand in square brackets, D forms with d. Residues, ends and D or L forms follow the SMILES beside them. ξ: configuration not given here. *: point of attachment. Cbz = O=C(OCc1ccccc1)*; OBn = c1ccc(CO*)cc1; ξP = O=C(O)C1CCCN1

biological target: Leucine aminopeptidase (Plasmodium falciparum (isolate 3D7)) (UniProt Q8IL11); assay: P. falciparum M17LAP inhibitors, primary screen, biochemical, fluorogenic H-Leu-NHMec substrate, 1536-well (AID 1619); settings: recombinant M17LAP, H-Leu-NHMec fluorogenic kinetic assay; at 30 µM; hits give high values;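 further: plate controls were full reaction with DMSO carrier for no effect and no enzyme background for full effect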
Sequence (Q8IL11 whole entry, looked up): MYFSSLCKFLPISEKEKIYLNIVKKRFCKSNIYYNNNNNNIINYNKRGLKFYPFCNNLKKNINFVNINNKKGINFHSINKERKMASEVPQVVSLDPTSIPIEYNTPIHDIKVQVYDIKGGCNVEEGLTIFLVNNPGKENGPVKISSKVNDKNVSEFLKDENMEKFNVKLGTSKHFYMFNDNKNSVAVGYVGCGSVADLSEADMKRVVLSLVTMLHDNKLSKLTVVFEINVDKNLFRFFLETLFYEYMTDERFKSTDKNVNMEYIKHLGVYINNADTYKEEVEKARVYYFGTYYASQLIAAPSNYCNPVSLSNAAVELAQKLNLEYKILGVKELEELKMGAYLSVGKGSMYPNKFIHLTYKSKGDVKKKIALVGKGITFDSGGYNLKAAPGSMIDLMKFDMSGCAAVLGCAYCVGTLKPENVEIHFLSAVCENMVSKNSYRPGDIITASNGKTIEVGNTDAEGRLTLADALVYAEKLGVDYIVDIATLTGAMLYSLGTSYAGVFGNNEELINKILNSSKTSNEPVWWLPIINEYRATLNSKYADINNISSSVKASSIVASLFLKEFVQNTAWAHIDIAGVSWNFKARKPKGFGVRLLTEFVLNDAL

inhibition, inactive:
CN1C(=O)CS(=O)c2ccc(C(=O)NCCC3=CCCCC3)cc21 (centres undefined) -0.02%
CCC(=O)N(Cc1ccc(C)cc1)Cc1cc2cc3c(cc2[nH]c1=O)OCO3 -7.35%
O=C(c1ccccc1)N1CCN(C(=O)c2ccccc2)C1c1ccccc1 -9.12%
O=C(CSCc1nc2c(nnn2Cc2ccc(F)cc2)c(=O)[nH]1)Nc1c(Cl)cc(Cl)cc1Cl 30.5%
Cc1cccc(NC(=O)CSCc2nc3c(nnn3Cc3ccc(F)cc3)c(=O)[nH]2)c1C 22.9%
CN1CCN(C(=O)C2=C[C@@H](c3ccccc3)C[C@@H](OCCCCO)O2)CC1 2.48%
COc1ccc(Br)cc1/C=N/Nc1cccc(C(=O)O)c1 25%
C=CCOc1c(CNc2cccc(C(=O)O)c2)cccc1OC 1.85%
O=C(NNC(=O)C1[C@H]2CCCC[C@@H]12)Nc1cccc2ccccc12 (some centres undefined) 0.58%
C/C(=N/OC(=O)c1c(F)cccc1F)c1nccs1 -5.2%
CC(=O)C1=C(O)C(=O)N(c2ccc(Br)cn2)C1c1ccc(F)cc1 (centres undefined) 20.5%
O=C(CNC(=O)OCc1ccccc1)NCC(=O)N1CCCC1C(=O)OCc1ccccc1 (stereo not drawn) (Cbz-Gly-Gly-[ξP]-OBn) 2.1%
O=C(O)CCC(=O)N1CCC[C@H]1C(=O)O 3.33%
Cc1ccc(C(=O)CN(C(=O)c2ccc(Cl)c(Cl)c2)N2C(=O)C3C4C=CC(C4)C3C2=O)cc1 (centres undefined) -2.9%
Cc1ccc2nc(SCC(=O)Nc3ccc4c(c3)CCC4)[nH]c2c1 -0.04%
COc1cccc(NC(=O)CSc2ncc(S(=O)(=O)c3ccccc3)c(=O)[nH]2)c1 9.3%
O=C(CSc1ncccn1)Nc1ccc2c(c1)CCC2 -3.11%
CCCc1cc(=O)[nH]c(SCC(=O)Nc2ccc3c(c2)CCC3)n1 19.8%
O=C(CSc1ncc(S(=O)(=O)c2ccccc2)c(=O)[nH]1)Nc1ccccc1Cl 28.8%
O=C(CSc1nc(-c2ccco2)cc(C(F)(F)F)n1)Nc1ccc2c(c1)CCC2 15.2%
Cc1ccc(NC(=O)CSc2ncn(-c3ccccc3)n2)cc1C 3.12%
Cc1ccc(NC(=O)CSc2ncc3ccccn23)cc1C -1.12%
COc1cc(/C=C/C(=O)c2c(O)cc(C)oc2=O)cc(OC)c1O 23.1%
CCOC(=O)c1sc(NNC(=O)c2ccc(F)cc2)nc1C 4.21%
CC(=O)c1cc(-c2ccccc2)n(CC(=O)N2CCC(N3CCCCC3)CC2)c1C 5.06%
CCOCc1nc(C)c(Cl)c(NS(=O)(=O)c2ccc(N)cc2)n1 -2.71%
CCCCCCCCn1c(N2CCN(c3cccc(Cl)c3)CC2)nc2c1c(=O)[nH]c(=O)n2C 0.06%
CCCn1c(SCC(=O)Nc2ccc3c(c2)CCC3)n[nH]c1=O 24.5%
COc1ccc(NC(=O)CSc2nc3c(c(=O)[nH]2)CCC3)cc1OC 7.54%
COc1ccc2nc(SCC(=O)Nc3ccc4c(c3)CCC4)[nH]c2c1 5.26%
Cc1ccc(NC(=O)CSc2n[nH]c(-c3ccncc3)n2)cc1C 13.3%
CCOC(=O)c1ccc(NC(=O)CSc2nc(SC)ns2)cc1 4.11%
COc1ccc(C(=O)CNc2ccc(C)cc2C)cc1 -4.8%
O=C(CSc1nc2nn(-c3ccccc3)c(=O)c-2c2n1CCCCC2)NCCc1ccccc1 -13.9%
O=C(Nc1cc2c(oc1=O)CCCC2=O)c1ccccc1 1.43%
CC1=C(C(=O)Nc2ccccc2)C(c2ccc(Cl)cc2)n2c(s/c(=C/c3cccc(OCC(=O)O)c3)c2=O)=N1 (centres undefined) 4.09%
COc1cccc(C2C(C(=O)Nc3ccccc3)=C(C)N=c3s/c(=C/c4ccc(OCC(=O)O)cc4)c(=O)n32)c1 (centres undefined) 55.7%
N=C1N(/N=C/c2ccccc2)C(=Nc2ccccc2)C(=S)N1c1ccccc1 16.1%
O=C1CC(N2CCC(c3nc4ccccc4s3)CC2)C(=O)N1Cc1ccccc1 (centres undefined) -10.9%
Cc1cccc(N(C)S(=O)(=O)c2ccc3[nH]c(=O)c(=O)[nH]c3c2)c1 53.7%
CCN(c1ccccc1)S(=O)(=O)c1ccc2[nH]c(=O)[nH]c2c1 -1.87%
O=C(CSc1ccc2nnc(-c3ccccn3)n2n1)Nc1ccc2c(c1)OCO2 7.14%
CCOC(=O)N1CCC(NC(=O)C2CCCN(S(C)(=O)=O)C2)CC1 (centres undefined) 5.41%
COCCOC(=O)C1=C(C)NC(=O)NC1c1c(F)cccc1Cl (centres undefined) -12.3%
O=C(Cn1cc([N+](=O)[O-])cn1)Nc1cccnc1 1.1%
CCOC(=O)c1c(NC(=O)C2CC=CCC2C(=O)O)sc(C)c1CC (centres undefined) 5.22%
Cc1sc(NC(=O)c2cccs2)c(C(=O)OC(C)C)c1C 9.67%
COC(=O)c1c(NC(=O)C2CC=CCC2C(=O)O)sc(C(N)=O)c1C (centres undefined) 51.5%
CC(=O)Nc1sc(C)c(C)c1C(=O)OC(C)C 14.2%
COc1ccc(CCNC(=O)C2CC(=O)N(c3ccc(Br)cc3)C2)cc1OC (centres undefined) 3.2%
Cc1ccnc2ccc(SC(F)(F)F)cc12 1.01%
CC(=O)c1cccc(NC(=O)CN2C(=O)C3C4C=CC(C4)C3C2=O)c1 (centres undefined) 31.7%
Cc1cc(C(F)(F)F)nc(SCC(=O)Nc2ccccc2)n1 -7.44%
COc1cccc(NC(=O)CSc2nc(N)cc(N)n2)c1 47.2%
COC(=O)c1cccc(NC(=O)COC(=O)CSc2nc(C)cc(C)n2)c1 5.31%
CCOC(=O)c1ccc(NC(=O)CN2C(=O)C3C4C=CC(C4)C3C2=O)cc1 (centres undefined) 28.7%
Cc1cccc(NC(=O)CSc2nc(N)cc(N)n2)c1 34.4%
Cn1ccnc1SCC(=O)Nc1cccc(C(F)(F)F)c1 15.9%
COC(=O)c1cccc(NC(=O)CSc2nnc(C)n2C)c1 12.6%
CCCNC(=O)Nc1ccc(C(F)(F)F)cc1 6.33%
CC1(C)CC(=O)c2cnc(NC(=O)CSc3nc4ccccc4o3)nc2C1 8.26%
NC(=O)c1cc(-c2ccncc2)nc2ccc(Cl)cc12 8.6%
Cn1c(=O)n(C)c2cc(S(=O)(=O)Nc3ccccc3O)ccc21 -0.99%
C/C(=C1/SC(N2CC(C)OC(C)C2)=NC1=O)c1ccccc1 (centres undefined) 1.49%
Cc1ccc(S(=O)(=O)Nc2nc(C)cc(NCCN)n2)cc1 -5.52%
CCOC(=O)N1CCN(CCC(=O)Nc2ccc(OC)cc2)CC1 5.12%
Cc1ccc2nsnc2c1S(=O)(=O)Nc1cccc2nsnc12 2.26%
Cc1cc(C)c(S(=O)(=O)Nc2cccc3nsnc23)c(C)c1 3.04%
COC(=O)c1cc(C#N)c(NCc2ccccc2)nc1C -1.82%
Cc1nn(C)cc1CN(C)C(=O)c1cc(COc2ccc(F)cc2F)on1 -16.1%
O=C1OCC2OC(O)C(O)C(O)C2OC(=O)c2cc(O)c(O)c(O)c2-c2c(O)c(O)c3oc(=O)c4c(c(O)c(O)c5oc(=O)c2c3c54)-c2c1cc(O)c(O)c2O (centres undefined) 20.8%
COc1cccc(NC(=O)Cn2c(=O)n(CCC(=O)NCc3ccco3)c(=O)c3ccccc32)c1 -7.32%
CCn1c(N2CCN(CC(=O)c3c(C)n(C)c4ccccc34)CC2)nc2c1c(=O)[nH]c(=O)n2C 16.3%
CN(Cc1nc(Cc2ccccc2F)no1)CC1(N2CCOCC2)CCCCC1 -3.08%
CN(Cc1cc2ccccc2[nH]c1=O)C(=O)COc1ccccc1 -2.37%
O=C1C2CC=C(Cl)CC2C(=O)N1CCc1ccccc1 (centres undefined) 51.8%
O=C1C2CC=C(Cl)CC2C(=O)N1CCC[n+]1ccccc1 (centres undefined) -3.64%
CCOC(=O)N1CCN(C(c2ccc(F)cc2)c2sc3nc(C)nn3c2O)CC1 (centres undefined) -1.83%
C=CCO/N=C(\C)c1c(O)c(C)c(-c2ccccc2)n(-c2ccccc2)c1=O 54%
CC(=O)c1c(O)c(C)c(-c2ccccc2)n(-c2ccccc2)c1=O 31.5%
CCO/N=C(/C)c1c(O)c(C)c(-c2ccccc2)n(-c2ccccc2)c1=O 45.5%
C/C(=N/O)c1c(O)c(C)c(-c2ccccc2)n(-c2ccccc2)c1=O 46.8%
COc1cc(/C=N/NC(=O)c2sc(N)c(C#N)c2C)ccc1O 3.64%
COc1ccc(Cn2c(SC)nc3ccccc32)cc1[N+](=O)[O-] -7.5%
CCCn1nnc(NC(=O)c2ccc(Br)cc2)n1 -4.35%
Cc1ccsc1/C=N/NC(=O)CSCc1ccc(Cl)cc1 3.08%
Cc1cc(C)c(S(=O)(=O)Nc2c(C)[nH]c(=O)[nH]c2=O)c(C)c1 -3%
Cc1cccc2cc(CN(Cc3ccc(F)cc3)C(=O)N3CCOCC3)c(=O)[nH]c12 6.9%
CN1/C(=C\C(=O)CSc2nnc(NCc3ccccc3)s2)C(C)(C)c2ccccc21 -5.09%
O=C(Cc1cccs1)Nc1nnc(SCC(=O)N2CCCCC2)s1 4.31%
CC1CCCC(C)N1C(=O)CSc1nnc(NC(=O)c2cccs2)s1 (centres undefined) 35.8%
COc1cccc(Nc2nnc(SCC(=O)N3CCOCC3)s2)c1 31.6%
COc1ccccc1Nc1nnc(SCC(=O)N2CCCC2)s1 28.9%
CN1/C(=C\C(=O)CSc2nnc(N)s2)C(C)(C)c2ccccc21 30.2%
